# Bioassay records from PubChem BioAssay.
# Compounds with a hit are over-represented: about 7.2% of the library has one in this group of screens.
# FMDV inh = blocks foot and mouth disease virus; Potency, µM (top dose mostly 57.9 µM), inactives show top-dose activity change, negative = inhibition, most hits filed as inhibitors; AID 1159524; FMDV antiviral cell-based qHTS; 1.2% of 410,000 active; calls by dose curve; tested in HEK293T cells; also: read-out not given here; nearly all actives have a fitted effect of over 45% in size
# MARV entry inh = inhibitors of Marburg virus binding or cell entry; Potency, µM (doses to about 37.8 µM), for the others: top-dose activity change, negative = inhibition, actives largely listed as inhibitors; Marburg virus pseudotyped entry inhibition, cell reporter; 1.8% of 300,000 active; AID 540276; calls by dose curve; tested in HEK293 cells
# Sm TGR inh = inhibitors of Schistosoma mansoni thioredoxin glutathione reductase. purified TGR, DTNB reduction, TNB absorbance 405 nm. Potency, µM (doses to about 114 µM), inactives show at the top dose activity change, negative = inhibition, most hits filed as inhibitors. 3% of 360,000 active; also: nearly all actives have a fitted effect of over 60% in size
#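 Kinetic colorimetric format: TGR-catalysed, NADPH-driven DTNB reduction monitored via TNB absorbance. Enzyme dispensed at 20 nM; compound exposure 15 min at room temperature before reaction start.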
# LASV entry inh = Lassa virus entry inhibition | 1.2% of 300,000 active | Lassa virus pseudotype entry inhibition, cell reporter | AID 540256 | Potency, µM (top dose mostly 37.9 µM), without a hit: top-dose activity change, negative = inhibition, actives largely listed as inhibitors; calls by dose curve; tested in HEK293 cells; also: nearly all actives have a fitted effect of over 50% in size
# HCV inhibitor = inhibitors of hepatitis C virus infection | Huh7.5.1 HCVcc-Cre infection, luciferase reporter, 44 h | Potency, µM (top dose mostly 41.8 µM), without a hit: top-dose activity change, negative = inhibition, actives largely listed as inhibitors | 3.4% of 340,000 active | AID 651820
#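 Antiviral activity was scored by luciferase reporter output from cells infected with HCVcc-Cre (~0.5 moi) in presence of compound, 44 h infection period, cells seeded 1,000/well 4 h prior.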
# RE007 growth inh = less growth of the S. pombe RE007 Vpr strain; S. pombe RE007 Vpr strain, BacTiter-Glo ATP luminescence, 24 h; 0.21% of 360,000 active; Potency, µM (highest dose often 92.2 µM), for the others: at the highest dose activity change, negative = less growth, hits mostly inhibitors; active = well fitted falling curve with a large enough effect; inconclusive = small, poorly fitted or top-dose-only effect; inactive = no such curve, though single readings can be large or run the other way; also: nearly all actives have a fitted effect of over 50% in size
#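 Fission yeast RE007 carrying one integrated HIV-1 vpr copy, seeded at OD 0.01 in PMG+AL medium with 23 nL pinned compound. Grown 24 h at 30 degrees; viability read by BacTiter-Glo luminescence after 5 min.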
# * = called active by the depositor; ? = inconclusive; · = no result given; [ ] = another dose, or the depositor's remark. Unless noted, calls follow the shape of the dose curve; as a rule, active = well fitted curve in the direction sought with a large enough effect; inconclusive = small, poorly fitted or top-dose-only effect, or another doubt; inactive = no such curve, though single readings can be large; an effect the other way counts as inactive or inconclusive. % is scaled to controls: 0 for no effect and ±100 for the full control effect; potency is read from the fitted curve at half-maximal effect.
SMILES,FMDV inh,MARV entry inh,Sm TGR inh,LASV entry inh,HCV inhibitor,RE007 growth inh
CC(C)c1ccc(NC(=O)CSc2nc3ccccc3nc2Cc2ccccc2)cc1,16.1%,·,6.3%,29.3%[46.1 µM],·,·
CC(=O)NN1C(=O)/C(=C\c2ccc(O)cc2)SC1=S,15.5%,3.4%[46.1 µM],-10.5%,-12.6%[46.1 µM],-2.8%,?
CSc1nc2ncc3c(n2n1)CC1c2ccccc2CCN1C3=O (configuration not stated),?,-1.2%,-8.0%,-22.3%,15.0%,-6.7%[3.69 µM]
Cc1ccc(NC(=S)NCc2ccccc2)cc1C,1.7%,-0.6%,·,-20.5%,-12.0%,4.2%
CCN(CC)S(=O)(=O)c1cc(NC(=O)c2cc([N+](=O)[O-])ccc2N2CCOCC2)ccc1C,-19.1%,17.8µM*,-15.6%,?,?,-4.2%
CCc1ccc(NC(=O)CCn2c(=O)c3cccn3c3ccccc32)cc1,-16.2%,?,15.2%,?,11.2µM*,-10.0%
CC(CCC(=O)O)C1CCC2C3CC[C@@H]4CCCC[C@@]4(C)C3CC[C@@]12C (some centres not stated),-6.7%,·,·,·,·,·
COC(=O)c1c(NC(=O)c2nc(SCc3ccc(F)cc3)ncc2Cl)sc2c1CCCC2,85.8%,16.4%[46.1 µM],0.8%,0.6%[46.1 µM],·,·
C=COCCCNc1ncnc2sc(-c3ccccc3)cc12,?,·,7.7%,·,8.91µM*,-2.6%
COc1ccc2c(c1OC)OCC(c1ccc(OC)c(OC)c1OC)C2 (configuration not stated),-2.2%,·,·,·,·,·
O=C(O)CCc1ccc(-c2ccc(Cl)cc2)n1Cc1ccco1,·,2.4%,39.8µM*,-7.0%,13.5%,-1.7%
Cc1cc(O)c(C(=O)/C=C/c2ccccc2)c(=O)o1,11.2µM*,-21.3%,?,-12.0%,-25.4%,-4.8%
CCCN1CCC(N2CCN(c3cccc(C(F)(F)F)c3)CC2)CC1,-27.0%,?,8.5%,?,11.2µM*,-1.0%
CCCC(=O)NC(c1ccccc1)c1ccc2cccnc2c1O (configuration not stated),-15.9%,?,?,?,2.82µM*,?
C/C(=N\Nc1nncc2ccccc12)c1cccc(OC(F)F)c1,-24.5%,?,-0.2%,2.82µM*,?,-5.9%
O=C(CCl)Nc1cccc(-c2cnc3ccccc3n2)c1,25.1µM*,?,?,?,?,-5.2%
COc1ccc(CCNc2oc(COc3ccc(Br)cc3)nc2C#N)cc1OC,31.6µM*,·,5.8%,·,?,-1.9%
CC(C)[Si]1(C(C)C)OCC2OC(n3cnc4c(N)ncnc43)C(N)C2O[Si](C(C)C)(C(C)C)O1 (configuration not stated),?,12.6µM*,·,?,?,48.6%
CCOC(=O)C1=C(c2ccccc2)c2ccccc2N(S(=O)(=O)C(F)(F)F)C1C(=O)OCC (configuration not stated),-14.3%,·,·,·,2.82µM*,-0.6%
C/C=C(\C)C(=O)OC1[C@@H]2C=C3C4CC(=O)OC(c5ccoc5)[C@]4(C)CCC3[C@@](C)(C2=O)C(C(O)C(=O)OC)C1(C)C (some centres not stated),12.8%,·,·,·,·,·
CCN(CC)CCN(C)C(=O)c1ccc(-c2ccccc2)nc1N(C)C,-2.3%,·,·,·,·,·
COc1ccc(NC(=O)c2cc([N+](=O)[O-])ccc2O)cc1,6.31µM*,·,0.0%,·,?,6.31µM*
Cc1ccnc(N/C=C/C(=O)c2ccc(Br)cc2)c1,-32.6%,?,-23.2%,?,1.3%,7.2%
CCC[C@H]1NC(=O)[C@H](C)N(C)C(=O)C(C)(C)C(=O)C(C)NC(=O)[C@H](Cc2ccc(OC)cc2)N(C)C(=O)[C@H](C(C)C)N(C)C(=O)CNC(=O)[C@H](CC(C)C)N(C)C(=O)CNC(=O)[C@H]([C@@H](C)CC)OC(=O)[C@H]1C (some centres not stated),0.0%,·,·,·,0.562µM*,0.0%
CC(O)C(NS(=O)(=O)c1ccc(Cl)cc1)C(=O)OCC(=O)c1c[nH]c2ccccc12 (configuration not stated),15.8µM*,?,·,?,?,-7.2%
SMILES,FMDV inh,MARV entry inh,Sm TGR inh,LASV entry inh,HCV inhibitor,RE007 growth inh
COc1ccccc1C(=O)Nc1c(C(=O)Nc2ccccc2F)oc2ccccc12,-4.1%,?,-1.2%,-21.5%[46.1 µM],·,·
CC(C)Oc1ccc(C(=O)Nc2ccc(N3CCN(C(=O)c4ccco4)CC3)cc2)cc1,17.6%,-1.7%[46.1 µM],-11.9%,?,-11.4%,0.1%
Cc1ccc(Cl)c(NC(=O)COC(=O)c2ccccc2C(=O)c2ccc(Cl)c([N+](=O)[O-])c2)c1Cl,?,4.61µM*,-9.7%,13µM*,?,1.4%
CNCc1ccccc1Sc1cccc(O)c1,-7.9%,?,-3.5%,?,-25.1%,-5.5%
C=CC1=C2C=C(C3CC3)N(c3ccc(OC)cc3)C=C2C(=O)C(C)(OC(=O)c2ccco2)C1=O (configuration not stated),·,-21.5%[14.2 µM],·,·,·,·
Cc1cc(C)cc(CN2CCOc3ccc(CN4CCC(O)(c5cccnc5)CC4)cc3C2)c1,-19.4%,·,·,·,·,·
CCN(CC)C(=O)[C@H]1CC(CC(=O)NCc2cccc(C(F)(F)F)c2)C(=O)N2CCc3c([nH]c4ccccc34)[C@]12C (some centres not stated),0.0%,·,·,·,12.6µM*,-18.5%
CCOc1ccc(N2CC(C(=O)NCC(=O)Nc3ccc(F)c(F)c3F)CC2=O)cc1 (configuration not stated),8.4%,·,31.6µM*,·,4.5%,8.6%
O=C(NC1(C(F)(F)F)NC(=O)N(Cc2ccco2)C1=O)c1cccnc1 (configuration not stated),0.4%,-24.7%,35.5µM*,-0.5%,4.9%,-7.8%
CCc1cc(C(=O)c2ccc(OC)cc2)c(N)s1,9.9%,?,-11.2%,?,4.0%,-5.7%
O=C(CC1SC2=NCCN2C1=O)Nc1ccccc1 (configuration not stated),10.4%,3.5%,-1.1%,-2.0%,13.4%,-3.3%
O=C(NCCc1ccccc1)c1ccc(Cl)c(S(=O)(=O)N2CCCC2)c1,-7.3%,·,-7.4%,·,10µM*,6.4%
CNS(=O)(=O)c1cc(N(C)S(=O)(=O)c2ccc(C)cc2)c(C)cc1C,10.2%,?,·,-29.3%[46.1 µM],-2.0%,2.7%
COc1ccc(CCNC(=O)c2ccc(Cl)c(S(=O)(=O)N(C)c3ccccc3)c2)cc1,28.2µM*,?,-3.3%,?,3.55µM*,9.6%
CC1=C2C(=COC(C)C2C)C(=O)C(C(=O)O)=C1O (configuration not stated),-14.0%,·,·,·,·,·
CNC(=S)N/N=C(\C)c1ccccc1,10.0%,7.9%,5.62µM*,?,15.5%,-5.9%
O=C(c1cc(-c2ccco2)nc2ccccc12)N1CCCC(C(F)(F)F)C1 (configuration not stated),-21.8%,·,35.5µM*,·,-5.1%,-14.0%
Cc1ccc(N(CC(=O)NCC2CCCO2)C(=O)CCC(=O)Nc2ccccn2)cc1C (configuration not stated),16.9%,9.1%[46.1 µM],79.4µM*,-2.8%,-7.6%,-13.9%
Cc1sc2ncnc(N3CCC(C(=O)Nc4cc(Cl)ccc4Cl)CC3)c2c1C,-20.3%,1.4%,4.8%,-7.7%,?,4.6%
